# According to publication PMC3795721, “Screening for Protein-DNA Interactions by Automatable DNA-Protein Interaction ELISA”:
# Target: AT4G31550 (Arabidopsis thaliana, UniProt Q9SV15 228-325)
# Assay: DPI-ELISA; DPI-ELISA, streptavidin 384-well plate, 1-2 pmol biotinylated dsDNA per well, crude native E. coli extract, anti-His detection; buffer as in Brand et al. [46],; high values mean tight binding
# Conditions: tags: C-terminal His (pET-DEST42); label: 5' biotin on forward strand; dsDNA, one strand shown
# AT4G31550, sequence (Q9SV15 228-325): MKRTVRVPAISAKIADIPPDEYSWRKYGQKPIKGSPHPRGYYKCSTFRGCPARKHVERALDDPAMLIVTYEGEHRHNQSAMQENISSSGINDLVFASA
row,Sequence,binding signal
1,AAAAAAAGCTTCTATAGCTCCATGGAAAA,0.515 ± 0.106 absorbance
2,AAAAAAGTCCATAAACTAAATTGGATAAAA,0.525 ± 0.0495 absorbance
3,AAAAAATTACTCCTAGCCCTCATTCAAAAA,1.36 ± 0.976 absorbance
4,AAAAAATTCTTACTTTTGTCTTTACTAAAA,0.79 ± 0.156 absorbance
5,AAAAAATACTGGCTGTCTCGTTCACAAAAA,0.615 ± 0.0778 absorbance
6,AAAAAATTCCGCGTGTATGTGTACGTAAAA,0.72 ± 0.212 absorbance
7,AAAAAATAGACCCTGACCCACCATTGAAAA,0.71 ± 0.113 absorbance
8,AAAAAAAGTTGTACTTATTATACTTTAAAA,0.53 ± 0.113 absorbance
9,AAAAAAAACGTCTGGCGGGGTTGAGAAAAA,0.65 ± 0.113 absorbance
10,AAAAAACGGTAAGTCGACAAAA,0.545 ± 0.0354 absorbance
11,AAAAAAGGGTATACTCGCAGCCCCTAAAAA,0.51 ± 0.0849 absorbance
12,AAAAAACCCTACATCGCATATAAGAGAAAA,0.675 ± 0.0212 absorbance
13,AAAAAATCGGTACGCACCCCGGACTCAAAA,0.73 ± 0.184 absorbance
14,AAAAAATGTGCCCGTGTGTGCTCGCGAAAA,0.73 ± 0.0849 absorbance
15,AAAAAAGGTGAGGAAGTTGGGTATGGAAAA,0.64 ± 0.0566 absorbance
16,AAAAAATCAGTCTGAGACTTACAACTAAAA,0.84 ± 0.283 absorbance
17,AAAAAAAAGGACATTTTTTCTTTTTGAAAA,0.515 ± 0.0636 absorbance
18,AAAAAACACTTAACTGAGTGGGATTGAAAA,0.705 ± 0.134 absorbance
19,AAAAAAGCCATCATGGTTAGTGTACAAAAA,0.665 ± 0.148 absorbance
20,AAAAAATTACTTCTCCCTTCCTTTGCAAAA,0.605 ± 0.163 absorbance
21,AAAAAACCCCAGATTTCCAGCAGTTCAAAA,0.945 ± 0.629 absorbance
22,AAAAAAGTCGTCACGCACGTGAATACAAAA,1.15 ± 0.0141 absorbance
23,AAAAAAACCCTGTGTCGGCCGATAAAAAA,0.58 ± 0.099 absorbance
24,AAAAAATCAAAACAACGATGCCGTTAAAAA,0.73 ± 0.0849 absorbance
